What all share (assay): NCI-60 one-dose screen, 48 h (100 = growth as untreated, 0 = no growth, -100 = all killed)
One test relates to NCI-H23 lung. As to conditions: 10 µM unless noted.
Another test concerns NCI-H226 lung. The note with it: 10 µM unless noted.
A further test has as its system NCI-H322M lung. As to conditions: 10 µM unless noted.
The next test has as its system HOP-62 NSCLC. The note with it: 10 µM unless noted.
The test system of a further test is NCI-H460 lung. The note with it: 10 µM unless noted.
A further test deals with HOP-92 NSCLC. As to conditions: 10 µM unless noted.
The subject of another test is NCI-H522 lung. The note with it: 10 µM.
A further test deals with 786-0 renal. As to conditions: 10 µM unless noted.
A further test has as its system COLO 205 colon. The note with it: 10 µM unless noted.
A further test relates to DU-145 prostate. The note with it: 10 µM unless noted.
For another test, the system named is K-562 leukemia. The note with it: 10 µM unless noted.
The next test relates to MALME-3M melanoma. The note with it: 10 µM unless noted.
A further test concerns MDA-MB-231 breast. The note with it: 10 µM unless noted.
A further test relates to SF-268 CNS. The note with it: 10 µM unless noted.
The subject of the next test is SF-295 CNS. The note with it: 10 µM unless noted.
Another test relates to SF-539 CNS. As to conditions: 10 µM unless noted.
A further test concerns UACC-257 melanoma. The note with it: 10 µM unless noted.
In the next test the test system is M14 melanoma. The note with it: 10 µM unless noted.
The subject of the next test is RXF 393 renal. The note with it: 10 µM unless noted.

About 83,000 compounds went through this panel and 20% of them were active in at least one assay; those are over-represented in the sample as a whole.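 Single-dose data. Exposure time 48 hours. Values below 10 considered active.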 A number with no mark means an inactive call. Calls of active or inactive are those of the source.

Turning to `COC(=O)c1c(NC(=O)CSc2nnnn2-c2ccc(OC)cc2)sc(C)c1C`, the growth with NCI-H23 lung was 76.7%; with NCI-H226 lung, 79.4%; in the test on NCI-H322M lung, 100%; with HOP-62 NSCLC, 99.3%; in the test with NCI-H460 lung, 106%; in the test with HOP-92 NSCLC, 75.1%. The growth is 91.1% in the test on NCI-H522 lung; 107% in the test on 786-0 renal; 105% in the test on COLO 205 colon; 108% with DU-145 prostate; 81.5% in the test with K-562 leukemia; 104% with MALME-3M melanoma. The growth with MDA-MB-231 breast is 76.5%; with SF-268 CNS, 93.5%; with SF-295 CNS it was 156%; with SF-539 CNS, 98.3%; in the test on UACC-257 melanoma it was 16.8%; in the test on M14 melanoma, 95.8%.
As to `CC(NC(N)=S)c1ccccc1` (stereo not given), the growth in the test with NCI-H23 lung was 110%; in the test on NCI-H226 lung, 101%; in the test with NCI-H322M lung, 97.8%; in the test on HOP-62 NSCLC, 85.6%; with NCI-H460 lung it was 101%; in the test with HOP-92 NSCLC, 106%. The growth in the test on NCI-H522 lung was 102%; in the test on 786-0 renal, 98%; with COLO 205 colon, 107%; in the test on DU-145 prostate, 115%; in the test on K-562 leukemia, 94.6%; with MALME-3M melanoma, 105%. Moreover, the growth with MDA-MB-231 breast was 91.9%; in the test on RXF 393 renal it was 98%; in the test on SF-268 CNS, 106%; in the test on SF-295 CNS, 101%; with SF-539 CNS it was 96.1%; in the test with M14 melanoma it was 104%.
In the case of `COc1ccc2c(c1)[n+](=O)c(/C=C/C(=O)c1cc(OC)c(OC)c(OC)c1)c(C)n2[O-]`, the growth in the test on NCI-H23 lung is 80%; in the test on NCI-H226 lung, 84.5%; in the test with NCI-H322M lung it was 110%; with HOP-62 NSCLC, 94.3%; in the test with NCI-H460 lung it was 81.8%; in the test on HOP-92 NSCLC it was -22.4% (active). Also, the growth is -60.1% (active) with NCI-H522 lung; 67.2% with 786-0 renal; 32% in the test with COLO 205 colon; 17.5% with DU-145 prostate; 2.27% (active) with K-562 leukemia; 86% with MALME-3M melanoma. Besides, the growth in the test on MDA-MB-231 breast is 84.1%; in the test with RXF 393 renal, 38.5%; in the test on SF-268 CNS, 69.4%; in the test with SF-295 CNS, 46.4%; in the test on SF-539 CNS it was 70.2%; in the test with UACC-257 melanoma, 63.6%. The growth in the test on M14 melanoma is 63.6%.
Regarding `COc1cc(/C(Cl)=C/C=C/C(=O)c2c(C)[n+]([O-])c3ccc(Cl)cc3[n+]2[O-])cc(OC)c1OC`, the growth with NCI-H23 lung is 63.7%; with NCI-H226 lung, 54.3%; in the test on NCI-H322M lung, 96.3%; with HOP-62 NSCLC, 7.24% (active); in the test on NCI-H460 lung, 56.6%; in the test on HOP-92 NSCLC it was 68.8%. In addition, the growth with NCI-H522 lung was -33.4% (active); in the test with 786-0 renal, 35.1%; in the test on COLO 205 colon, -14.8% (active); in the test with DU-145 prostate, 67.8%; with K-562 leukemia, 13.3%; in the test with MALME-3M melanoma, 65.7%. Besides, the growth in the test on MDA-MB-231 breast was 30.1%; with RXF 393 renal it was 47.9%; in the test on SF-268 CNS, -20.1% (active); in the test with SF-295 CNS, 36.4%; with SF-539 CNS it was 24.3%; in the test with M14 melanoma it was 43.4%.
As for `CC1C(=O)NC2=Nc3ccccc3C(=O)NN21` (stereo not given), the growth in the test with NCI-H23 lung was 97.2%; with NCI-H226 lung it was 92.9%; in the test with NCI-H322M lung, 97.2%; with HOP-62 NSCLC, 87.8%; in the test on NCI-H460 lung, 104%; with HOP-92 NSCLC it was 94.9%. In addition, the growth was 97.5% with NCI-H522 lung; 97.9% in the test with 786-0 renal; 104% in the test on COLO 205 colon; 119% with DU-145 prostate; 101% in the test on K-562 leukemia; 104% in the test on MALME-3M melanoma. In addition, the growth in the test on MDA-MB-231 breast is 90.4%; in the test with RXF 393 renal it was 116%; in the test on SF-268 CNS, 113%; in the test on SF-295 CNS, 105%; in the test on SF-539 CNS it was 103%; in the test on UACC-257 melanoma it was 114%. Moreover, the growth in the test on M14 melanoma is 102%.
Take `CSc1nc2nc3c(c(-c4ccc(C)cc4)c2c(=O)[nH]1)CN(C)C/C3=C\c1ccc(C)cc1`: the growth is 88.4% with NCI-H23 lung; 102% in the test with NCI-H226 lung; 103% in the test on NCI-H322M lung; 115% in the test with HOP-62 NSCLC; 111% with NCI-H460 lung; 97.3% in the test with HOP-92 NSCLC. For the same compound, the growth is 93.2% in the test on NCI-H522 lung; 111% in the test on 786-0 renal; 121% in the test with COLO 205 colon; 99.4% in the test with DU-145 prostate; 103% in the test with K-562 leukemia; 120% with MALME-3M melanoma. Besides, the growth with MDA-MB-231 breast is 86.3%; in the test with RXF 393 renal, 109%; in the test with SF-268 CNS, 90.9%; in the test on SF-295 CNS, 111%; with SF-539 CNS, 124%; in the test with UACC-257 melanoma it was 79.7%. Besides, the growth in the test on M14 melanoma was 104%.
As for `O=C(O)CCNS(=O)(=O)c1ccc(-c2ccccc2)cc1`, the growth was 98.4% in the test with NCI-H23 lung; 92% with NCI-H226 lung; 129% in the test with NCI-H322M lung; 103% in the test on HOP-62 NSCLC; 114% with NCI-H460 lung; 83.9% in the test with HOP-92 NSCLC. Also, the growth was 98.4% with NCI-H522 lung; 106% with 786-0 renal; 111% with COLO 205 colon; 127% in the test on DU-145 prostate; 114% with K-562 leukemia; 112% in the test on MALME-3M melanoma. The growth is 123% in the test with MDA-MB-231 breast; 115% in the test with SF-268 CNS; 131% in the test with SF-295 CNS; 108% in the test with SF-539 CNS; 87.5% with UACC-257 melanoma; 104% with M14 melanoma.
Take `Cn1ccnc1C(=O)/C=C/c1ccc(C(=O)Nc2nc3ccccc3[nH]2)cc1`: the growth in the test on NCI-H23 lung was 23.3%; in the test with NCI-H226 lung, 82.4%; with NCI-H322M lung it was 43.8%; with HOP-62 NSCLC it was 34.1%; with NCI-H460 lung, 10.9%; in the test with HOP-92 NSCLC it was 52.8%. Besides, the growth in the test on NCI-H522 lung is 58.6%; in the test on 786-0 renal, 23.6%; with COLO 205 colon, 55.1%; in the test with DU-145 prostate, -13.7% (active); in the test on K-562 leukemia it was 2.24% (active); with MALME-3M melanoma, 72.7%. Also, the growth is 19.3% in the test on MDA-MB-231 breast; 2.67% (active) in the test with RXF 393 renal; 40.2% in the test on SF-268 CNS; 64.9% with SF-295 CNS; 9.47% (active) in the test with SF-539 CNS; 71.1% with M14 melanoma.
Regarding `COc1cc(-c2nc3nc4sc(C)c(C)c4c(=O)n3[nH]2)cc(OC)c1OC`, the growth in the test on NCI-H23 lung is 94.1%; in the test on NCI-H226 lung, 112%; in the test on NCI-H322M lung, 93%; in the test with HOP-62 NSCLC it was 74.2%; in the test on NCI-H460 lung it was 92.9%; in the test with HOP-92 NSCLC it was 70.8%. Also, the growth with NCI-H522 lung is 61.4%; in the test on 786-0 renal, 87.9%; in the test with COLO 205 colon it was 94.2%; in the test with DU-145 prostate, 99.7%; with K-562 leukemia it was 47%; in the test with MALME-3M melanoma, 59.6%. Besides, the growth in the test with MDA-MB-231 breast was 91.2%; in the test on RXF 393 renal it was 78.9%; with SF-268 CNS, 95.9%; in the test on SF-295 CNS, 60.5%; in the test on SF-539 CNS, 83.4%; with M14 melanoma it was 78.2%.
